# Source: PubChem BioAssay (National Center for Advancing Translational Sciences (NCATS))
# Luciferase inh: blocks purified firefly luciferase enzyme activity. P08659. purified P. pyralis luciferase, luminescence, biochemical. Potency, µM (highest dose often 115 µM), hits mostly inhibitors. hit rate 2.5% among 76,000; also: nearly all actives have a fitted effect of over 65% in size
#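 FLuc 10nM, D-luciferin 10uM, ATP 10uM, Mg acetate 10mM, Tris acetate pH 7.5, Tween/BSA; cpd qHTS; enzyme added last; CCD luminescence.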
# GPT2 inh: blocks human glutamate pyruvate transaminase 2 | Q8TD30 | Recombinant GPT2, coupled pyruvate oxidase/HRP Amplex Red fluorescence | Potency, µM (doses to about 57.7 µM), inactives show at the top dose activity change, negative = inhibition, usual class: inhibitors | hit rate 0.25% among 100,000; also: nearly all actives have a fitted effect of over 60% in size
# Target sequence (Q8TD30 whole entry, looked up): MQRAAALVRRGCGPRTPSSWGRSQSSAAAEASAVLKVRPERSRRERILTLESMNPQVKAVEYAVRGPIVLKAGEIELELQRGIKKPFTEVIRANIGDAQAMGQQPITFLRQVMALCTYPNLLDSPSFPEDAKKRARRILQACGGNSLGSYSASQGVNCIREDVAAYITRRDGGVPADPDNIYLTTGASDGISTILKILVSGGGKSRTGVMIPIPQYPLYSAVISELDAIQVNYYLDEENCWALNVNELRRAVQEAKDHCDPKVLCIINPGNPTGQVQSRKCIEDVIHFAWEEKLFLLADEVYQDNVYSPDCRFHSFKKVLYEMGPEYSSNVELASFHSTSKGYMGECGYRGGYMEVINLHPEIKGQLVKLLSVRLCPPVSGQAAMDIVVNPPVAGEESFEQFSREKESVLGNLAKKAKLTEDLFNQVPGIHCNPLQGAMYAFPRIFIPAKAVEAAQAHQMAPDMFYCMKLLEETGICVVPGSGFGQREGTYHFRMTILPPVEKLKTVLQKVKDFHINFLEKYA
#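 Recombinant GPT2 (10ng/uL) with 250uM a-KG and 2mM L-alanine, 30 min at room temperature, in HEPES pH 7.5 buffer. Pyruvate detected by pyruvate oxidase/HRP/Amplex Red fluorescence after 30 min in the dark; AOA (50uM) as positive control.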
# HEK293 tox: HEK 293 cell cytotoxicity; hit rate 6.6% among 94,000; AID 1345083; Potency, µM (titrated, usually from 115 µM), for inactives: at the top dose activity change, negative = cytotoxicity, hits mostly inhibitors; HEK 293 viability, ATP luminescence (CellTiter-Glo), 48-72 h; also: nearly all actives have a fitted effect of over 60% in size
#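 Pintool-delivered compounds were incubated with HEK 293 cells (250 cells/well) at 37 degree Celsius for 48 or 72 hr. ATP-dependent luminescence (CellTiter-Glo) then reported remaining viable cells.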
# NPR1 antag: antagonists of human natriuretic peptide receptor Npr1 | HEK293 hNpr1 GloSensor cGMP, ANP-stimulated luminescence | P16066 | AID 1347048 | hit rate 1.6% among 76,000 | Potency, µM (series often up to 46.3 µM), for the others: top-dose activity change, negative = inhibition, hits mostly inhibitors; calls by dose curve; also: nearly all actives have a fitted effect of over 60% in size
#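 Compound pre-incubated 30 min at room temperature on GloSensor-loaded HEK293 cells stably carrying hNpr1 and the pGS-40F cGMP biosensor. Stimulation uses hNppA at 0.1 nM final; luminescence is taken at baseline and 20 min post-agonist.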
# 3T3 cytotox: kills NIH 3T3 cells. hit rate 4.3% among 94,000. NIH 3T3 viability, CellTiter-Glo ATP luminescence, 48-72 h. Potency, µM (top dose mostly 96.7 µM), for inactives: at the top dose activity change, negative = cytotoxicity, usual class: inhibitors. AID 1345082; also: nearly all actives have a fitted effect of over 55% in size
#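 Mouse fibroblast NIH 3T3 cells, 400 per well, received compound via pintool and were incubated for 48 or 72 hr prior to CellTiter-Glo ATP luminescence measurement.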
# Numbers without * were called inactive; i = inactive; u = inconclusive; x = no result given; [ ] = remark or other dose. The list is not random: actives were taken first. Their share in the collection is about 10%. Unless noted, calls follow the shape of the dose curve; as a rule, active = well fitted curve in the direction sought with a large enough effect; inconclusive = small, poorly fitted or top-dose-only effect, or another doubt; inactive = no such curve, though single readings can be large; an effect the other way counts as inactive or inconclusive. % is scaled to controls: 0 for no effect and ±100 for the full control effect; potency is read from the fitted curve at half-maximal effect.
SMILES,Luciferase inh,GPT2 inh,HEK293 tox,NPR1 antag,3T3 cytotox
COc1ccc(NC(=O)C2CCN(C(=O)c3ncn4c3COC(c3ccc(OC)cc3)C4)CC2)cc1 (centres undefined),i,1.1%,-13.5%,-7.5%,-21.2%
Cn1ncc2c(C(=O)Nc3ccccc3F)cc(-c3cccc(C(F)(F)F)c3)nc21,x,x,-19.0%,x,u
C[C@@]12CO[C@@H](Cc3ccccc3)O[C@@H]1CC[C@]1(C)[C@@H]2CC[C@@H](O)[C@H]1CC(=O)N1CCCC1,i,0.9%,i,-2.7%,-20.4%
O=C(c1nnc(CNc2ccc(OC(F)(F)F)cc2)n1-c1ccccc1)N1CCC[C@@H]1CN1CCCC1,i,u,70.8µM*,3.0%,u
FC(F)(F)c1cccc(CN2CCOC[C@H](Oc3ccccc3)C2)c1,i,-13.1%[88.5 µM],u,1.6%[70.6 µM],u
COc1cc(OC)cc(C(=O)NC2CCN(c3cc(-c4cccs4)[nH]n3)C2)c1 (centres undefined),i,u,u,-24.1%,u
CC1=C[C@@H](CNC(=O)C2CC2)[C@H](C(C)C)C[C@H]1CC(=O)Nc1ccccn1,i,-31.1%[88.5 µM],-22.3%[172 µM],-7.1%[70.6 µM],-38.0%[174 µM]
COc1cccc(-c2cnc3n[nH]c(-c4ccccc4)c3n2)c1,i,u,56.2µM*,-4.5%[70.6 µM],39.8µM*
COCCOC1CN(C2CCN(C(=O)c3ccc4cc[nH]c4c3)CC2)C12CCCCC2 (centres undefined),x,0.4%,-11.4%,x,u
OCC1CN(C2CCC2)CC12CCN(Cc1ccc(F)cc1)CC2 (centres undefined),i,-1.7%,44.7µM*,-9.6%,u
COc1ccc(-n2c(=O)c3c(n2Cc2ccccc2)CN(C(=O)C(C)C)CC3)cc1,i,i,-3.8%[172 µM],-7.9%[70.6 µM],10µM*
O=C(NCCc1cnc[nH]1)c1ccc(-c2ncc3cnc(-c4cccc(F)c4)cn23)cc1,i,-4.8%[88.5 µM],89.1µM*,2.2%[70.6 µM],50.1µM*
Cc1c(-c2ccccc2)[nH]c2c(CNC(=O)Cn3ccc(=O)[nH]c3=O)cc(Cl)cc12,u,-5.4%,u,1.3%,u
Cc1ccc(-c2cn3c(n2)CO[C@@H](CNC(=O)NCc2ccccc2)C3)cc1,70.8µM*,2.6%[88.5 µM],u,0.1%[70.6 µM],-16.7%[138 µM]
COC(=O)COc1cccn2c(=O)c(-c3cc(C)n(-c4ccc(Cl)c(Cl)c4)n3)c(C)nc12,i,i,-1.0%,-11.2%,-9.3%
CCNC(=O)N1CCc2nc(-c3ccccc3)[nH]c2C1,x,i,-9.8%,x,-22.2%
CSc1ccc(-c2cccc(C(=O)NCC(=O)NCc3cccc(F)c3)c2)cc1,x,i,u,x,u
CCOCCCNC(=O)N1CC(Oc2cccc(-c3nc(C)no3)c2)C1,i,i,8.9%,4.0%,-29.8%
CC(=O)Nc1cc(-c2cn(C)c(=O)n3cc(CN4CC[S+](=O)([O-])CC4)nc23)ccn1,i,-2.0%[88.5 µM],-17.2%[172 µM],1.1%[70.6 µM],100µM*
CC(C)(C)NC(=O)N1CCOc2ccc(CN3CCc4ccccc4C3)cc2C1,i,2.4%,u,4.3%,-20.2%
COCCNC(=O)[C@H]1C[C@H](Oc2ccccc2)CN1C(=O)c1cccc(OC)c1,i,-7.8%,i,-4.4%,4.0%
CCOC(=O)C1(Cc2ccccc2)CCCN(C(=O)c2ccccc2SC)C1 (centres undefined),u,i,44.7µM*,-9.3%,u
COc1cc(F)ccc1-c1ccnc2nc(-c3cccs3)nn12,i,-7.3%,-0.4%,3.2%,-0.5%
O=C(c1cccc(Cl)c1)N1CCN(c2cc(-c3ccc(Cl)cc3)[nH]n2)CC1,i,-0.4%,44.7µM*,u,35.5µM*
O=C(NCc1cccc(Cl)c1)c1noc(-c2ccc(F)cc2)n1,i,i,u,2.7%,25.1µM*
O=C(Cc1ccccc1Cl)NC1CCN(c2cc(-c3cccs3)[nH]n2)C1 (centres undefined),i,u,u,-5.0%,20µM*
COc1ccc(C(=O)NC2CCCN(c3cc(-c4ccccc4)[nH]n3)C2)cc1 (centres undefined),25.1µM*,-7.8%,u,0.0%,u
